Hits are enriched below; roughly 21% of the tested compounds scored in any of these assays.
TDP1 cell noCPT: qHTS for Inhibitors of human tyrosyl-DNA phosphodiesterase 1 (TDP1): qHTS in cells in absence of CPT | DT40 Tdp1-/- hTDP1 cells, no CPT, ATP luminescence, 48 h | Potency, µM (series often up to 46.2 µM), inactives show at the top dose activity change, negative = growth inhibition, hits mostly inhibitors | actives 15% (n = 420,000) | AID 686978, 2013; note: potency is the fitted concentration of half-maximal effect; % is set by controls: 0 for no effect and ±100 for the full control effect; nearly all actives have a fitted effect of over 55% in size
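Growth kinetics read by CellTiter-Glo luminescence after ≥48 hr at 37 °C. Cells: DT40 Tdp1-/- stably carrying human TDP1, 400 per well, compound exposure in the absence of CPT (DMSO vehicle).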
D3 antag: D3 dopamine receptor (human) antagonism; max response, negative = inhibition, %; actives 2.5% (n = 360,000); P35462; D3R cells, DiscoveRx beta-arrestin luminescence, antagonist mode; active compounds read low; AID 652054; in the data active = max response below about -50%; inconclusive = no clear call, values can overlap the other calls; note: % is set by controls: 0 for no effect and ±100 for the full control effect
Target sequence (P35462 whole entry, looked up): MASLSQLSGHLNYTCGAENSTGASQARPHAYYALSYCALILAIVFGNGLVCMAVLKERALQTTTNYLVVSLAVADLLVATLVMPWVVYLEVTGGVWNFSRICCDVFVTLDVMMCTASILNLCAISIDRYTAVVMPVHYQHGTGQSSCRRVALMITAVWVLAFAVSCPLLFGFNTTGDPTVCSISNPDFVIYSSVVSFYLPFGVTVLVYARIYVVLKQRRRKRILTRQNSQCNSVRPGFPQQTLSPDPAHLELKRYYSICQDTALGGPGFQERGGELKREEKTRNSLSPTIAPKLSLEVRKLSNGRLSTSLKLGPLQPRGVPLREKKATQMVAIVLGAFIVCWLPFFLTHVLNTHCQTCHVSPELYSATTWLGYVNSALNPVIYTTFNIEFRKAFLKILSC
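Cells expressing the human receptor were seeded at 1500 cells/well, incubated overnight at 37 degrees C in 5% CO2, then exposed to library compounds with dopamine controls for 90 minutes at 37 degrees C before luminescent detection.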
ClpP mod: qHTS Assay for Activators of ClpP. AID 651965, 2013. actives 1.9% (n = 340,000). purified B. subtilis ClpP, FRET peptide cleavage, 20 min. Potency, µM (series often up to 57.5 µM), without a hit: at the top dose activity change, negative = active; active = well fitted falling curve with a large enough effect; inconclusive = small, poorly fitted or top-dose-only effect; inactive = no such curve, though single readings can be large or run the other way; note: potency is the fitted concentration of half-maximal effect; the source files actives as falling curves though it sought activators and does not explain the sign; nearly all actives have a fitted effect of over 65% in size
Target sequence (P80244 whole entry, looked up): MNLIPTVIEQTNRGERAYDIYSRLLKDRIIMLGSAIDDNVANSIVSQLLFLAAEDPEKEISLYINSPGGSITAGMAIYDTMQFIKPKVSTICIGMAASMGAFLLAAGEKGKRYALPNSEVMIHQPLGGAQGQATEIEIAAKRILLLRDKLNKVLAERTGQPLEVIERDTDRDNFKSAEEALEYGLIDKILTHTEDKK
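FRET quenching reversal measured ClpP activation: 10 microg/mL B. subtilis ClpP at pH 8 with the FRET-FV decapeptide, read at 430 nm after 320 nm excitation. The 20-min minus 0-min signal was scaled between DMSO/no-enzyme wells and ADEP (5.8 microM final).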
IL1B secr inh: inhibitors of inflammasome signaling (IL-1 beta secretion); THP-1 LPS/ATP IL-1B secretion, AlphaLISA, 16 h; active compounds read low; activity change, % at 57.5 µM; actives 4.7% (n = 360,000); in the data active = activity change below about -50%; inconclusive = mostly about -30% to -49%; note: % is set by controls: 0 for no effect and ±100 for the full control effect
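Secreted IL-1B measured by AlphaLISA bead assay after 16 h compound exposure of THP-1 cells; compounds (final up to 57.5 uM) added 1 h before LPS (250 ng/mL) and ATP (1.25 mM) stimulation; lower signal means less secretion.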
D3 ag: D3 dopamine receptor (human) agonism. P35462. D3R DiscoveRx beta-arrestin cells, luminescence, 90 min. max activation, %. actives 0.58% (n = 410,000); in the data active = max activation above about 30%; note: 0% is about no effect
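Agonist mode: compounds and dopamine controls were applied to plated cells for 90 min at 37 degrees C after an overnight attachment at 1500 cells/well. Luminescent read-out followed 30 - 60 minutes at room temperature with DiscoveRx detection reagent.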
DT40 TDP1 CPT: growth inhibition of DT40 Tdp1-/-;hTDP1 cells with camptothecin (screen for TDP1 inhibitors) | actives 12% (n = 420,000) | Potency, µM (doses to about 46.2 µM), without a hit: at the highest dose activity change, negative = growth inhibition, hits mostly inhibitors | chicken DT40 Tdp1-/-;hTDP1 cells + 20 nM CPT, ATP luminescence, 48 h; note: potency is the fitted concentration of half-maximal effect; % is set by controls: 0 for no effect and ±100 for the full control effect; nearly all actives have a fitted effect of over 55% in size
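Chicken DT40 Tdp1-/- cells complemented with human TDP1, 400 cells/well, exposed to compounds plus 20 nM camptothecin for at least 48 h at 37 C; viability read as ATP content by CellTiter-Glo luminescence.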
* hit, by the source's call; ? = inconclusive; / = no result given; [ ] = remark or other dose. Unless noted, calls come from the whole dose curve; as a rule, active = well fitted inhibition curve with a large enough effect; inconclusive = small, poorly fitted or top-dose-only effect; inactive = flat fitted curve, though single readings scatter.

SMILES	TDP1 cell noCPT	D3 antag	ClpP mod	IL1B secr inh	D3 ag	DT40 TDP1 CPT
CCOC(=O)[C@]12CCCC=C1N(Cc1ccco1)C(=O)[C@H](CC(=O)NCc1cccs1)C2	25.9µM*	15.1	1.4%	-11.6	6.1	?
C#C[C@]1(O)CC[C@H]2[C@@H]3CCc4cc(OC5CCCC5)ccc4[C@H]3CC[C@@]21C	8.2µM*	84.2	-3.1%	0.0	9.7	13.3µM*
COc1ccc(C(=O)NCCNC(=O)c2cc(OCC(F)(F)F)ccc2OCC(F)(F)F)cc1	-4.3%	8.9	0.1%	-0.4	5.1	?
CCCCN(CC)S(=O)(=O)c1ccc(C(=O)N(CCCN(C)C)c2nc3cc(C)cc(C)c3s2)cc1	23.1µM*	-14.5	/	-178.3*	-14.8	?
COC(=O)c1c[nH]c2c1-c1cc(C(=O)OCc3ccccc3)n(S(=O)(=O)c3ccc(C)cc3)c1C(=O)C2=O	0.581µM*	11.3	1.7%	-17.3	-2.0	0.581µM*
COc1ccc2nc(NC(=O)c3ccc(F)cc3)sc2c1	-17.1%	15.0	/	-26.3	2.6	3.2%
N#CC1=C(N)OC2=C(C(=O)CCC2)C1c1cc2c(cc1Cl)OCO2 (stereo unspecified)	-13.3%	-15.5	/	-9.0	1.2	10.8%
Cc1ccccc1/C=C/c1nc2ccccc2c(=O)n1Cc1ccccc1	-1.6%	-22.7	-2.7%	-3.1	-6.5	2.0%
COc1ccccc1CN1CCC2(CCC(CNC(=O)c3ccccc3N(C)C)O2)CC1 (stereo unspecified)	?	/	/	/	/	-12.1%[9.04 µM]
OC(C#CCN1CCCCCC1)(c1ccccc1)c1cccnc1 (stereo unspecified)	-3.0%	-64.0*	0.5%	-13.0	-29.5	2.0%
CCN(c1ccccc1)S(=O)(=O)c1ccc(Cl)c(NC(=O)CN2CCCCCC2)c1	18.4µM*	-24.8	/	-27.1	-16.0	20.6µM*
COc1ccc(Cn2cc(CN3CCc4onc(-c5ccc(Br)cc5)c4C3=O)nn2)cc1	20.6µM*	38.0	-0.5%	0.0	3.4	16.4µM*
CC(C)=CCC[C@](C)(O[C@@H]1O[C@H](CO[C@@H]2OC[C@@H](O)[C@H](O)[C@H]2O)[C@@H](O)[C@H](O)[C@H]1O)C1CC[C@]2(C)C1[C@H](O)CC1[C@@]3(C)CC[C@H](O[C@@H]4O[C@H](CO)[C@@H](O)[C@H](O)[C@H]4O)C(C)(C)C3CC[C@]12C (stereo partly specified)	-21.7%	?	1.4%	4.7	3.9	?
CC(C)CCN1CCN=C1Nc1ccccc1	-8.2%	-17.7	1.1%	-7.3	19.0	-23.0%
CCOC(=O)C1CCN(C(=O)Cn2cnc3sc(C)c(S(=O)(=O)N4CCCCC4)c3c2=O)CC1	3.3%	8.6	1.0%	-10.6	4.3	3.3%
CN1CCN(c2oc(-c3ccccc3)nc2S(=O)(=O)c2ccccc2)CC1	3.6%	6.6	/	3.9	0.9	5.0%
Cc1ccc(S(=O)(=O)N2CCCCC2C(=O)Nc2ccc(N(C)C)cc2)cc1 (stereo unspecified)	?	-3.5	/	-28.6	0.2	-20.5%
COc1ccc(/C=C/C(=O)C(C)(C)C)cc1OC	?	-8.4	-3.2%	?	-1.0	-5.2%
Cc1ccc(-c2csc(NC(=O)Cc3ccc(F)cc3)n2)o1	-11.4%	10.6	/	-64.6*	5.4	-5.9%
O=C(O)CCC(=O)NNC(=O)COc1ccc2ccccc2c1Br	5.1%	2.9	/	2.7	-2.7	-0.1%
Nc1ccc2oc(=O)c3ccccc3c2c1	-21.0%	-6.4	-2.0%	-76.7*	-6.2	-24.6%
CCc1ccc(CNC(=O)C2CCN(S(=O)(=O)N3CCCC3)CC2)cc1	-18.1%	-7.8	-0.9%	13.3	-1.1	-19.1%
O=C(Nc1ccc(SC(F)F)cc1)c1cc(-c2ccc3c(c2)OCCO3)on1	-11.0%	/	-4.7%	/	5.7	-13.5%
COc1ccc(C(=O)Nc2nc3c(s2)Cc2cc(OC)ccc2-3)cc1	?	12.0	-3.1%	-53.0*	-7.6	?
NC(=O)c1ccc(NC(=O)C#Cc2ccccc2)cc1	8.2µM*	2.0	/	-101.0*	8.0	?
SMILES	TDP1 cell noCPT	D3 antag	ClpP mod	IL1B secr inh	D3 ag	DT40 TDP1 CPT
COC(=O)c1c(N2C(=O)CC(Sc3ccccc3C(=O)O)C2=O)sc2c1CCCC2 (stereo unspecified)	7.31µM*	4.0	/	12.8	4.1	?
O=c1c2ccccc2nc(/C=C/c2cccc([N+](=O)[O-])c2)n1CCCO	?	2.2	0.6%	0.0	-2.2	-28.1%
COc1ccc2c(c1)Cc1sc(NC(=O)c3ccccc3)nc1-2	?	?	-21.3%	-4.4	-0.5	?
COc1ccc(NC(=O)NC(C)c2c(-n3cccc3)sc3c2CCN(C)C3)c(OC)c1 (stereo unspecified)	23.1µM*	/	-3.7%	/	-16.6	?
COc1cc(OC)cc(C(=O)NCC(=O)OCc2cc(=O)oc3cc(OC)ccc23)c1	15.3%	26.0	3.2%	13.4	-3.0	11.4%
CC(C)(C)c1nnc2sc(SCC(=O)N3CCCCC3)nn2c1=O	?	-2.0	2.7%	-92.4*	5.8	?
N#Cc1c(-c2cccs2)cc(-c2ccccn2)nc1N	5.8µM*	47.5	12.6µM*	-11.2	5.3	5.8µM*
CCOc1ccccc1NC(=O)CSc1n[nH]c(N)n1	14.3%	4.7	0.3%	7.2	0.3	4.9%
COc1ccccc1CNC(=O)CN1C(=O)NC2(CCCc3ccccc32)C1=O (stereo unspecified)	-11.7%	-2.9	-0.1%	3.3	-3.0	-15.6%
COCCCNC(=O)Cn1c(=O)n(-c2cccc(C)c2)c(=O)c2c1c1cc(C)ccc1n2C	?	/	4.5%	/	13.0	-22.9%
Cc1ccc(/C=N/NC(=O)c2ccncc2)s1	14.6µM*	-2.8	/	21.7	1.9	6.51µM*
CCOc1ccccc1C(=O)NCC(=O)N(C)Cc1cccnc1	?	-7.2	/	25.2	12.1	-7.7%
O=C1CC2(CCN(C(=O)c3cccc([N+](=O)[O-])c3)CC2)Oc2ccccc21	?	-21.6	?	-0.2	-16.4	?
Cc1ccc(N2CCN(C(=O)c3ccc(Nc4nc5ccccc5n5nnnc45)cc3)CC2)c(C)c1	-12.8%	/	1.1%	/	-6.4	-5.9%
COC(=O)COc1ccc(S(=O)(=O)Nc2ccc3c(c2)OCCO3)cc1C	?	-4.6	/	-73.4*	2.8	?
COc1ccc(C(=O)Nc2ccc(NC(C)=O)cc2)cc1S(=O)(=O)N(C)Cc1ccccc1	?	8.9	-1.6%	?	-2.6	-25.8%
